Assay [1] deals with MDA-MB-231. Description: cell viability relative to vehicle unstimulated control (fraction); higher = more viable cells. Particulars: pre-treatment time: 18 h then 24 h IFNg/TNF.
For assay [2], the system named is MDA-MB-231. Description: kynurenine production, fold change vs DMSO IFNg/TNF control; higher = more kynurenine produced (less inhibition). Conditions: pre-treatment time: 18 h then 24 h IFNg/TNF. The gist of the method:
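MDA-MB-231 cells were seeded in 96-well plates at 7 × 10^4/well and, 24 h later, pre-treated for 18 h with each natural product in 0.1% DMSO. They were then stimulated for 24 h at 37°C with IFNγ (1 U/ml) and TNF (6.25 ng/ml). Supernatants were treated with trichloroacetic acid and p-dimethylaminobenzaldehyde and read at 492 nm against 0–100 μM standards. Kynurenine production is expressed as fold change over cytokine-stimulated vehicle wells on the same plate and, in the first screening round, averaged across duplicate plates.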

Structures can show the parent of a compound that is named as a salt. ± gives the standard deviation of the averaged measurements.
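Wherever cell viability relative to vehicle unstimulated control is given: viability of the cells left after supernatant collection, read with Deep Blue dye added for 4 h, as absorbance at 570 nm minus 600 nm.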

Turning to `CN1[C@@H]2CC[C@H]1C[C@@H](OC(=O)[C@H](CO)c1ccccc1)C2` [Hyoscyamine hydrobromide] (compound dose: 10 uM), in the assay with MDA-MB-231 [1], the cell viability was found to be 1.03 ± 0.024. Also, in the assay with MDA-MB-231 [2], the kynurenine production came out at 0.743 ± 0.061.

Consider `CC1=C2[C@H]3OC(=O)[C@@H](C)[C@@H]3CC[C@@]2(C)C=CC1=O` [Santonin] (compound dose: 10 uM), for which the cell viability in the assay with MDA-MB-231 [1] came to 0.9716 ± 0.0046. Besides, the kynurenine production with MDA-MB-231 [2] stood at 1.02 ± 0.023.

Consider `CC1=C[C@]23C(=O)[C@@H](C=C(COC(=O)c4ccccc4)[C@@H](O)[C@]2(O)[C@H]1OC(=O)c1ccccc1)[C@H]1[C@@H](C[C@H]3C)C1(C)C` [Ingenol 3,20-dibenzoate] (compound dose: 10 uM), for which, in the assay with MDA-MB-231 [1], the cell viability is 1.05 ± 0.061. Besides, the kynurenine production in the assay with MDA-MB-231 [2] is 0.6413 ± 0.0018.

For `C=C1[C@@H]2CC[C@H]3[C@]4(C)C[C@H](O[C@@H]5O[C@H](CO)[C@@H](OS(=O)(=O)O)[C@H](OS(=O)(=O)O)[C@H]5OC(=O)CC(C)C)CC(C(=O)O)(C(=O)O)[C@H]4CC[C@]3(C2)[C@H]1O` [Carboxyatractyloside (dipotassium)] (compound dose: 10 uM), the cell viability in the assay with MDA-MB-231 [1] came to 1.03 ± 0.071. Also, the kynurenine production with MDA-MB-231 [2] is 0.825 ± 0.43.

For the compound `Cc1cc(O)c2c(=O)c3c(O)cc(O)c4c5c(O)cc(O)c6c(=O)c7c(O)cc(C)c8c1c2c(c34)c(c78)c65` [Hypericin] (compound dose: 10 uM), in the assay on MDA-MB-231 [1], the cell viability came to 0.0887 ± 0.085. The kynurenine production in the assay on MDA-MB-231 [2] is 0.103 ± 0.063.

Consider `COc1cc2c(c(OC)c1OC)-c1ccc(OC)c(=O)cc1[C@@H](NC(C)=O)CC2` [Colchicine] (compound dose: 10 uM), for which the cell viability in the assay on MDA-MB-231 [1] turned out to be 0.802 ± 0.097. In addition, in the assay on MDA-MB-231 [2], the kynurenine production is 0.234 ± 0.046.

As for `C=C(C)C(=O)O[C@H]1[C@@H]2[C@H](C)C(=O)O[C@@H]2C[C@@H](C)[C@@H]2C=CC(=O)[C@]21C` [Arnicolide D] (compound dose: 10 uM), the cell viability in the assay with MDA-MB-231 [1] came out at 0.784 ± 0.08. In addition, the kynurenine production in the assay on MDA-MB-231 [2] came out at 0.153 ± 0.067.

The record behind these values is the supplement of paper PMC13094657.
